Measurements published in PubChem BioAssay (NCI).
The panel holds about 83,000 compounds, 20% with a hit somewhere; the sample as a whole holds those more often.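 Cells were grown in 96-well plates and exposed to the test compound at a single concentration for 48 hours; results are reported as percent growth, with values below 10 considered active.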 A number with no mark means an inactive call. Calls of active or inactive are those of the source.

The molecules below were run on LOX IMVI melanoma (assay: NCI-60 one-dose screen, 48 h (100 = growth as untreated, 0 = no growth, -100 = all killed)). Conditions: 10 µM unless noted.

| Structure (SMILES) | growth |
| --- | --- |
| COc1ccc(-c2nc3cc(C(=O)NCc4ccccc4)ccc3n2C2CCCCC2)cc1 | 53.9% |
| CCN(CC)CCn1c2ccc(OC)cc2c2sc3cc(OC)ccc3c(=O)c21 | -75% (active) |
| COc1ccc(C(=O)N2c3ccccc3Sc3ccccc32)c(OC)c1 | 37.8% |
| CCN1CCN(C(=O)[C@]23CCC(C)(C)C[C@@H]2C2=CC[C@@H]4[C@@]5(C)CCC(=O)C(C)(C)[C@@H]5CC[C@@]4(C)[C@]2(C)CC3)CC1 | 43.8% |
| Clc1ccc2c(NC3CCC(N4CCOCC4)CC3)ccnc2c1 (stereo unspecified) | 68.6% |
| CCCOC(=O)Nc1nc2ccc(SCC(C)C)cc2s1 | 40.8% |
| COc1ccc(Nc2ncc(Br)c(NCCCNC(=O)c3cccs3)n2)cc1 | 14.6% |
| N#Cc1c(-c2ccccc2)cc(-c2ccc(Nc3nc(Nc4ccc(Cl)cc4)nc(Nc4ccc(Cl)cc4)n3)cc2)nc1N | -88.7% (active) |
| COC(=O)c1c(C)c2n(c1C)C(=O)C(c1ccccc1)=C2 | 73.8% |
| COc1ccc(Nc2ncc(Br)c(NCCCNC(=O)C3CCCC3)n2)cc1 | 11% |
| C=CCn1c(C)nc2ccc(Nc3nc(Nc4ccc5nc(C)n(CC=C)c5c4)c4ccccc4n3)cc21 | -88.6% (active) |
| O=C(O)c1cn(C2CC2)c2cc(N3CCN(Cc4ccc5ccccc5c4O)CC3)c(F)cc2c1=O | 40.1% |
| N#C/C(=C\c1c(-c2ccccc2)[nH]c2ccccc12)C(N)=O | 76.2% |
| COc1ccc(C2CC(c3ccc(Nc4nc(Nc5ccccc5)nc(Nc5ccccc5)n4)cc3)=NN2C(C)=O)cc1 (stereo unspecified) | 103% |
| COc1cc2c(c(OC)c1OC)CCC(c1cccc(C(=O)Nc3cccc(Cl)c3)c1)O2 (stereo unspecified) | 65.2% |
| COc1cc(OCc2cccc(Br)c2C)cc(OC)c1C=O | 90.1% |
| COC1=CC(c2ccc[nH]2)=N/C1=C\c1[nH]c(C)c(C(=O)OC(C)C)c1C | -92.4% (active) |
| CCCc1c(OC(=O)c2ccccc2)nc2[nH]c(=O)sc2c1C | 98.3% |
| CN(C)c1ccc(-c2c(C#N)c(N)nn2C(=O)c2ccc(NC(=O)c3ccccn3)cc2)cc1 | 65.3% |
| CC1CCN(CCOc2ccc(CNc3ccc4nc(CCC5CCCCC5)[nH]c4c3)cc2)CC1 | -85.7% (active) |
| COc1cc2c(cc1OCCCN1CCN(CCCOc3cc4c(cc3OC)C(=O)N3CCC[C@H]3C=N4)CC1)C=CC(C)(C)O2 | -98.6% (active) |
| Oc1c(I)cc(I)cc1CNCCN(Cc1ccccn1)Cc1ccccn1 | -64.2% (active) |
| O=CN1N=C(c2cccc(Nc3ccnc4cc(Cl)ccc34)c2)CC1c1ccccc1 (stereo unspecified) | 20.6% |
| COc1cc2c(cc1OC)C(C)N(S(N)(=O)=O)CC2 (stereo unspecified) | 102% |
| CCCC/C(CC)=N\NS(=O)(=O)c1ccc([N+](=O)[O-])cc1 | 94.2% |
| O=[N+]([O-])c1ccc(O)cc1Br | 95.4% |
